About 2,000 (0.91%) of roughly 220,000 compounds were called active. Another 2% or so got no clear call; they are omitted. A selection follows. Results with a measured potency or affinity are listed apart. A number with no mark means an inactive call. No stated cut-off is given here; in the data, inconclusive means inhibition above about 80% without an active follow-up result; inactive means below that; test concentration not stated here.
Assay: M. tuberculosis H37Rv growth inhibitors, H37Rv strain (AID 1626);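 further: bacteria incubated seven days before Alamar blue readout; 0% = bacteria only wells and 100% = bacteria with antibiotic wells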
Conditions: active compounds read high, concentration not given here

SMILES	inhibition [%]
COc1ccc(CNC(=O)CS(=O)Cc2nc(-c3ccccc3C)oc2C)cc1 (centres undefined)	7.5
COc1ccc(/C=N/NC(=O)c2ccc(CN3c4cccc5cccc(c45)S3(=O)=O)cc2)cc1	0.99
CCOC(=O)c1sc(NC(=O)CCCCl)nc1C	6.92
CC(C)Cn1c(N)c(C(=O)COC(=O)C2CCCCC2)c(=O)n(C)c1=O	-2.8
Cc1cc(NC(=O)COC(=O)c2ccc(S(=O)(=O)N3CCCC3)cc2)no1	5.16
CN(c1ccccc1C(=O)NC1CC2CCC1C2)S(=O)(=O)c1ccccc1 (centres undefined)	5.72
CC1CCCC/C1=N\NC(=S)Nc1cccnc1 (centres undefined)	-2.62
COc1ccc(NC(=O)CN(C)CC(=O)Nc2ccccc2SC)cc1Cl	-0.42
COc1ccccc1CNC(=O)CN(C)CC(=O)Nc1cccc(F)c1	-0.48
CCCCOc1ccc(C(C)NC(=O)C2CCCN(S(=O)(=O)CC)C2)cc1 (centres undefined)	-2.95
CCC(=NCCO)c1c(O)n(C2CCCCC2)c(=O)[nH]c1=O	3.46
CCOC(=O)c1cnc2ccc(C)cc2c1Nc1ccc(N2CCOCC2)cc1	0.42
CCOC(=O)c1cnc2ccc(C(=O)OC)cc2c1Nc1ccc(C(=O)O)cc1	-2.69
O=C(O)c1cc(-n2cccc2)ccc1N1CCOCC1	-4.7
COc1ccccc1NC(=S)NC1CCCCCC1	-4.57
CN(C)/C=C(/C(=O)c1ccccc1)n1cncn1	-12.5
Cc1nn(C)c(C)c1/C=C(/C(=O)C(C)(C)C)n1cncn1	-5.89
CCS(=O)(=O)c1c([N+](=O)[O-])ncn1C	76.2
Cn1cnc([N+](=O)[O-])c1Cl	0.19
Cn1cnc([N+](=O)[O-])c1Oc1ccc2ccccc2c1	13.9
Cc1cccc(Sc2c([N+](=O)[O-])ncn2C)c1	4.79
Cc1cccc(C(=O)N=c2c(C#N)cc3c(=O)n4cccc(C)c4nc3n2Cc2ccco2)c1	-8.85
CCN(C(=O)COC(=O)c1cc(S(=O)(=O)Nc2c(C)n(C)n(-c3ccccc3)c2=O)ccc1Cl)C1CCCCC1	-3.86
Cc1cccc(NC(=O)CCOc2ccccc2)c1	-1.8
Cc1cc(C)n(-c2nc(-c3ccccc3)cs2)n1	4.34
O=C(CNC(=O)c1ccco1)OCc1ccc(C(=O)c2ccccc2)cc1	3.51

SMILES	inhibition [%]
Cc1ccc(C)c(CSCC(=O)NCc2cccs2)c1	-7.19
Cc1cccc(N2CCN(Cc3ccoc3)CC2)c1C	2.81
Cc1cc(C)n(-c2nc(SCC(=O)O)c3c4c(sc3n2)CCCC4)n1	63.1
Cc1cc(C)n(-c2nc(SCC(=O)Nc3nccs3)c3c4c(sc3n2)COC(C)(C)C4)n1	23.3
Cc1cc(C)n(-c2nc(SCCN(C)C)c3c4c(sc3n2)COC(C)(C)C4)n1	14.6
Cc1cc(C)n(-c2nc(NCCCN(C)C)c3c4c(sc3n2)CCCC4)n1	17.3
CC1(C)Cc2c(sc3nc(SCC(=O)O)[nH]c(=O)c23)CO1	-1.16
CCCN(CC(=O)Nc1ccc(F)c(F)c1F)Cc1cc(=O)n2ccsc2n1	-1.11
O=C(NCc1ccco1)C12CC3CC(C1)CC(C(=O)NCc1ccco1)(C3)C2	-5.09
O=c1c2ccccc2nc(-c2cccc(Cl)c2)n1O	66.9
O=c1c2ccccc2nc(-c2ccccc2Cl)n1O	2.24
CC1CC(C)CN(c2ccc(C(=O)NCc3ccc4c(c3)OCO4)cc2[N+](=O)[O-])C1 (centres undefined)	13.2
Cc1ccccc1C(=O)Nc1ccc(C(=O)N/N=C/c2ccc(O)c(Br)c2)cc1	6.55
CCOC(=O)N1CCC(NC(=O)C2CCCN(C(=O)c3cc4sccc4n3C)C2)CC1 (centres undefined)	-2.27
O=C(NCCN1CCN(c2ccccc2)CC1)c1cccn2c(=O)c3ccccc3nc12	5.61
Cc1cc(Cl)n2nc(C)c(-c3ccc(Cl)cc3)c2n1	0.72
COCCNc1cc(C)nc2c(-c3ccccc3OC)c(C)nn12	-2.69
Cc1cc(NCCC(C)C)n2nc(C)c(-c3ccccc3)c2n1	11.3
COc1ccc(CCNc2cc(C)nc3c(-c4ccccc4)cnn23)cc1OC	1.98
CCOC(=O)c1ccc(NC(=O)C2CCN(C(=O)c3ccc(OC)c(OC)c3)CC2)cc1	-6.93
O=C(NC1=NCCCCC1)c1cccc2ccccc12	-1.94
COc1cccc(CNCCSc2nnnn2C)c1	6.16
CCNC(=O)N1CCCC(C(=O)c2ccc3cc(OC)ccc3c2)C1 (centres undefined)	-5.17
COC(=O)c1ccc(CSc2nnc3c(Cl)cc(Cl)cn23)o1	-5.19
CCc1ccc(NC(=O)N(Cc2ccco2)C(C)c2cccs2)cc1 (centres undefined)	0.17
CCN(CCCNC(=O)C1CCC(=O)N1C1CCCC1)c1cccc(C)c1 (centres undefined)	0.34

SMILES	inhibition [%]
Cc1c(C(=O)Oc2cccc3ccccc23)cnn1-c1ccccc1	27.3
COc1ccc(OC(=O)c2c(C)nn(-c3ccccc3)c2C)cc1	-12.3
NC(=O)CSc1nnnn1-c1ccc(OC(F)(F)F)cc1	-7.21
CCC1=CCN(CCc2c(C)[nH]c3ccccc23)CC1	-0.79
NNC(=S)Nc1c(Br)cc(F)cc1Br	-5.67
CCC1(C)N=C(c2ccc3c(c2)OCO3)CC(c2ccccc2O)N1 (centres undefined)	14.6
Clc1ccc2nc(-c3ccc4c(c3)OCO4)cn2c1	4.92
COc1cccc(C2=NC(C)(C)NC(c3ccccc3O)C2)c1 (centres undefined)	4.8
CCOc1ccccc1C1N=C(c2ccc(OC)cc2)CC(c2ccccc2O)N1 (centres undefined)	7.98
CN1CCC(N(C)CC(=O)Nc2ccccc2N2CCOCC2)CC1	13.7
O=C(NCCCO)NC(=S)c1cccc2ccccc12	-0.39
CCc1ccc(Nc2nnc(SCC(=O)NC(=O)c3cccn3C)s2)cc1	2.04
Cc1cc(NC(=O)CSc2nnc(Nc3ccccc3C)s2)no1	-2.04
CCc1ccc(Nc2nnc(SCC(=O)Nc3ccc(C(=O)O)cc3)s2)cc1	-5.8
CCc1ccccc1NC(=O)CN(C)C(=O)CSc1nnc(Nc2cccc(C)c2)s1	6.25
Cc1cccc(Nc2nnc(SCC(=O)Nc3ccc(C(=O)O)cc3)s2)c1	13.8
Cc1ccc(C)c(SCC(=O)Nc2cccnc2Cl)c1	18.9
CCOC(=O)c1cc2c(ccn2-c2ccc(F)cc2)n1CC(=O)N1CCN(C(=O)c2ccco2)CC1	-1.91
Clc1ccccc1CNC1CN2CCC1CC2 (centres undefined)	5.7
CCNc1ncnc2c1cnn2C	-10.7
Cc1ccc(SCc2[nH]nc3c2C2(C(=O)Nc4ccc([N+](=O)[O-])cc42)C(C#N)=C(N)O3)cc1 (centres undefined)	-2.15
CCN(CC)c1ccc(CNc2nc3ccccc3n2CCN2CCOCC2)cc1	6.6
COc1ccc(CNc2nc3ccccc3n2CCN2CCCCC2)cc1	-0.5
Cc1ccc(S(=O)(=O)NCc2ccc(C(=O)N(C)CCC#N)cc2)cc1	4.15
Cc1ccc(NC(=O)c2cnccn2)cc1	3.69
O=C(CCNc1cccc(C(F)(F)F)c1)c1ccco1	53.5

SMILES	inhibition [%]
O=C(Nc1ccc(Cl)c(C(F)(F)F)c1)c1ccco1	10.7
O=C(COC(=O)CCS(=O)(=O)c1ccc(Cl)cc1)NC1CCCCC1	0.69
CCOc1ccc(-c2nnc3ccc(SCC(=O)Nc4cc(C)on4)nn23)cc1	4.14
COc1cccc(-c2nnc(SCC(=O)Nc3cc(C)on3)n2C)c1	-2.38
Cc1ccc(-c2nnc(SCCC(=O)N3CCOCC3)o2)cc1	77.5
Cc1cc(NC(=O)CSc2nnc(Cc3ccccc3)o2)no1	-8.58
Cc1cc(NC(=O)CSc2nnc(COc3ccccc3)o2)no1	3.02
Cc1cc(NC(=O)CSc2nnc(-c3ccco3)o2)no1	-3.8
O=C(CCSc1nnc(-c2ccc(O)cc2)o1)N1CCOCC1	-1.1
Cc1cc(NC(=O)CSc2nnc(-c3ccc(O)cc3)o2)no1	-6.89
COc1cc(OC)c(Nc2cc(C)nc3nc(C)nn23)cc1Cl	10.9
COc1ccccc1N1CCN(C(c2ccc(Cl)cc2)c2nnnn2C(C)(C)C)CC1 (centres undefined)	3.99
COc1ccc(-n2c(O)c(C=Nc3c(C)n(C)n(-c4ccccc4)c3=O)c(=O)[nH]c2=O)cc1	6.56
CN(c1ccc(C(=O)N2CCN(Cc3ccc4c(c3)OCO4)CC2)cc1)S(=O)(=O)c1ccccc1	7.14
O=C(Nc1cccc(NC(=S)NC(=O)c2cccs2)c1)c1ccccc1	-2.28
CSc1cccc(NC(=S)N(CCC(C)C)C2CCN(C(C)=O)CC2)c1	-6.61
CC(N)C(=O)c1ccco1 (centres undefined)	-3.4
COc1ccccc1NC(=S)NNC(=O)c1cc(C)nn1C	-9.1
COc1ccc(-c2nnc(SCC(=O)Nc3nncs3)o2)cc1	1.2
O=C(CSc1nnc(-c2ccc(O)cc2)o1)Nc1ccc2c(c1)OCCO2	-0.38
COc1ccc(-c2nnc(SCC(=O)Nc3cc(F)ccc3C)o2)cc1	-6.49
Cc1cc(NC(=O)CSc2ccc3c(c2)OCCO3)no1	-5.76
Cc1cc(NC(=O)CSc2nnc(-c3ccoc3C)o2)no1	4.02
Cc1ccc(NCc2nnc(SCC(=O)Nc3cc(C)on3)n2C)cc1	-5.91
COc1ccccc1-c1nnc(SCC(=O)Nc2c(Cl)cccc2Cl)o1	-3.32
COc1ccccc1-n1c(CNc2ccc(F)cc2)nnc1SCC(=O)Nc1cc(C)on1	-4.09
